# Source: PubChem BioAssay
# TDP1 block: qHTS Assay for Inhibitors of Tyrosyl-DNA Phosphodiesterase (TDP1); Tyrosyl-DNA phosphodiesterase 1 (Homo sapiens), Q9NUW8; recombinant TDP1, AlphaScreen DNA substrate cleavage; Potency, µM (titrated, usually from 130 µM), without a hit: top-dose activity change, negative = inhibition, usual class: inhibitors; 0.28% of 350,000 active; further: potency means the concentration at half of the fitted maximal effect; on the % scale 0 is the no-effect control and ±100 the full control effect; nearly all actives have a fitted effect of over 40% in size
# Target sequence (Q9NUW8 whole entry, looked up): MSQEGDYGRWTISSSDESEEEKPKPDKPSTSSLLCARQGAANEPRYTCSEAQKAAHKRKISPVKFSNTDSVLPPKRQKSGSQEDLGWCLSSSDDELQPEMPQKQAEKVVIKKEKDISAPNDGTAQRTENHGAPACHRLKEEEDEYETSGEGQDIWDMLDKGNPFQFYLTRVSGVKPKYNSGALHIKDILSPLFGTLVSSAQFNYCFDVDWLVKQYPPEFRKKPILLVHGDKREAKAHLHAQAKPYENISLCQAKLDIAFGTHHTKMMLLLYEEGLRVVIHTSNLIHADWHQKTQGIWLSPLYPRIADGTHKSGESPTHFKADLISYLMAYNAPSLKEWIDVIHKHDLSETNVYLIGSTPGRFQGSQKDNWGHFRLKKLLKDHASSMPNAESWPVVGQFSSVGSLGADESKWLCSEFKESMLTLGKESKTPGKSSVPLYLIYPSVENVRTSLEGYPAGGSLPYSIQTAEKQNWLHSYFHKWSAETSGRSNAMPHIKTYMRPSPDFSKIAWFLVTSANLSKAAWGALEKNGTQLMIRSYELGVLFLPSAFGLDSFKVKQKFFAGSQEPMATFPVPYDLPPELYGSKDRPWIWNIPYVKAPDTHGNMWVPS
#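 Signal: AlphaScreen proximity between streptavidin donor and anti-FITC acceptor beads on intact substrate. Reaction: Tdp1 1 nM, substrate 15 nM final, 5 min RT after 15 min compound preincubation.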
# DT40 TDP1 CPT: qHTS for Inhibitors of human tyrosyl-DNA phosphodiesterase 1 (TDP1): qHTS in cells in presence of CPT; chicken DT40 Tdp1-/-;hTDP1 cells + 20 nM CPT, ATP luminescence, 48 h; Potency, µM (highest dose often 46.2 µM), for the others: at the highest dose activity change, negative = growth inhibition, hits mostly inhibitors; 12% of 420,000 active; AID 686979, 2013; further: potency means the concentration at half of the fitted maximal effect; on the % scale 0 is the no-effect control and ±100 the full control effect; nearly all actives have a fitted effect of over 55% in size
#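 Cell growth measured by CellTiter-Glo luminescence after a minimum 48 h, 37 C compound exposure with 20 nM CPT in Tdp1-knockout DT40 cells stably expressing hTDP1, seeded 400/well; qHTS titration format.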
# miR-21 reporter: qHTS Assay for Modulators of miRNAs and/orActivators of miR-21; HeLa miR-21 FLuc reporter, luciferase, 48 h; Potency, µM (series often up to 38.3 µM), inactives show at the top dose activity change, positive = activation, hits mostly activators; 340,000 tested, under 10 active; AID 2288, 2010;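 further: % of control where 0% means no effect; miR-21 action dims this reporter so a rising signal means less miR-21 action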
#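 Compounds were titrated across several concentrations (up to approximately 40 uM) and incubated 48 hours with HeLa miR-21-FLuc reporter cells (miR-21 target sequence downstream of FLuc, endogenous miR-21). Readout was firefly luciferase luminescence after lytic detection reagent.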
# DT40 TDP1 no CPT: qHTS for Inhibitors of human tyrosyl-DNA phosphodiesterase 1 (TDP1): qHTS in cells in absence of CPT; 15% of 420,000 active; Potency, µM (series often up to 46.2 µM), for the others: at the top dose activity change, negative = growth inhibition, usual class: inhibitors; DT40 Tdp1-/- hTDP1 cells, no CPT, ATP luminescence, 48 h; further: potency means the concentration at half of the fitted maximal effect; on the % scale 0 is the no-effect control and ±100 the full control effect; nearly all actives have a fitted effect of over 55% in size
#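 Seeded 400 DT40-hTDP1 cells/well (vehicle DMSO, no 20 nM CPT); pinned compounds; ≥48 hr at 37 °C; CellTiter-Glo luminescence as viability measure.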
# uPA surface inh: qHTS for Inhibitors of Cell Surface uPA Generation | 0.31% of 330,000 active | cell surface uPA generation assay, qHTS | Potency, µM (top dose mostly 38.3 µM), without a hit: top-dose activity change, negative = inhibition, most hits filed as inhibitors; active means well fitted inhibition curve with a large enough effect; inconclusive means small, poorly fitted or top-dose-only effect; inactive means no such curve, though single readings can be large or run the other way; tested in mouse RAW 264.7 cells; further: potency means the concentration at half of the fitted maximal effect; on the % scale 0 is the no-effect control and ±100 the full control effect; nearly all actives have a fitted effect of over 55% in size
# An asterisk follows results filed as active; ? = inconclusive; / = no result shown; ! = not confirmed by another sample; [ ] = dose if it differs, or a comment. Sampled rows, rich in hits. Any-hit rate of the full collection: about 16%. Unless noted, the call rests on the fitted dose curve; in most records, active means well fitted curve in the direction sought with a large enough effect; inconclusive means small, poorly fitted or top-dose-only effect, or another doubt; inactive means no such curve, though single readings can be large; an effect the other way counts as inactive or inconclusive.
SMILES,TDP1 block,DT40 TDP1 CPT,miR-21 reporter,DT40 TDP1 no CPT,uPA surface inh
CC(=O)O[C@H]1[C@H]2[C@@H](OC(=O)Cc3ccccc3)[C@@H](C)C[C@]2(OC(C)=O)C(=O)/C(C)=C/[C@@H]2[C@H](CC[C@@]13CO3)C2(C)C,7.1%,/,/,/,/
Cc1ccc(CNC(=O)C(=O)NCC(c2cccnc2)N2CCN(c3ccc(F)cc3)CC2)cc1 (stereo unspecified),-3.9%,4.11µM*,-1.1%,3.26µM*,/
COC(=O)c1c(OCc2cccnc2)cc(=O)n2c1CCN(Cc1cc3c(cc1Cl)OCO3)CC2,/,?,/,18.4µM*,/
CCOc1ccc(C=C2C(=O)NC(=S)NC2=O)cc1OCC,/,1.2%,/,-4.0%,-5.3%
COCCNC(=O)c1c(NC(=O)c2ccc(Br)o2)n(Cc2ccccc2)c2nc3ccccc3nc12,1.3%,18.4µM*,22.6%,?,-1.0%
NC(N)=NN=C(/C=C/c1ccc([N+](=O)[O-])o1)/C=C/c1ccc([N+](=O)[O-])o1,/,2.99µM*,/,2.99µM*,/
CC(=O)OC1CC[C@@]2(C)C(=CC[C@H]3[C@@H]4CC[C@H](C(C)=O)[C@@]4(C)CC[C@@H]32)C1 (stereo partly specified),25.9%,/,/,/,/
C=CCn1c(O)c(C(CC)=NCc2cc(OC)cc(OC)c2)c(=O)[nH]c1=O,5.6%,7.31µM*,16.9%,7.31µM*,-6.7%
N#Cc1cccc(NC(=O)N2CC3(CCN(C(=O)Oc4ccccc4)CC3)C2)c1,/,-3.6%,/,?,/
O=P1(NCCCl)OCCC(OO)N1CCCl (stereo unspecified),/,-39.9%,/,-14.1%,/
CNc1ccc2oc(C[C@@H]3OC4(CC[C@@H]3C)O[C@H]([C@@H](C)C(=O)c3ccc[nH]3)[C@H](C)C[C@H]4C)nc2c1C(=O)O (stereo partly specified),24.4%,2.31µM*,/,4.61µM*,/
COC(=O)C1=C(c2ccc(C(C)=O)cc2)C[C@@H]2CC[C@H]1N2C(=O)NC1CCCCC1,0.6%,?,/,?,8.2%
CCCCn1c(=O)c(C(=O)Nc2ccccc2S(N)(=O)=O)c(O)c2ccccc21,1.0%,?,4.7%,?,/
CC(C)NS(=O)(=O)c1ccc2c(c1)oc(=O)n2C,2.6%,-16.9%,-1.2%,?,-26.3%
Nc1ncnc2c1ncn2[C@@H]1O[C@@H]2COP(O)(=S)O[C@H]2[C@H]1O (stereo partly specified),/,6.3%,/,-5.0%,/
CCCN1[C@@H]2C[C@@H](O)CC[C@@H]2C[C@H]1C(=O)OC,3.9%,/,/,/,/
CCC(C)Sc1cc(-c2nc3cc(C)ccn3c2NC2CCCCC2)ccc1OC (stereo unspecified),2.1%,20.6µM*,/,20.6µM*,?
CCC1/C=C/C=CCC(C)C(O)[C@@](C)(O)C(=O)C(C)C(O)C(C)C(=O)C(C)C(O)C(C)C=CC(=O)O[C@H]2C(C)C(CC1)O[C@]1(CCC(C)C(CC(C)O)O1)C2C (stereo partly specified),16.4%[56.1 µM],0.0073µM*,/,0.0058µM*,/
CS(=O)(=O)c1ccc(C2=C(CNC(=O)c3nccs3)[C@H]3CC[C@@H](C2)N3Cc2ccccc2)cc1,/,-2.8%,/,?,/
COc1ccc2c(c1)C(NC(C)=O)CCc1cc(OC)c(OC)c(OC)c1-2 (stereo unspecified),/,0.0082µM*,/,0.0184µM*,-10.3%
CCCNC(=O)N1[C@H]2CC[C@@H]1C(C(=O)OC)=C(c1cccc(OC)c1OC)C2,/,-21.3%,/,-7.8%,12.5%
O=C1NC(=O)C(=Cc2cn(CCOc3ccc4c(c3)OCO4)c3ccccc23)C(=O)N1,2.2%,?,-4.6%,20.6µM*,2.4%
COC(=O)c1c2[n+](cc3cc(OC)c(OC)cc13)CCc1cc(OC)c(OC)cc1-2,/,18.4µM*,/,20.6µM*,2.1%
Cc1cccc(OP(=O)(NCc2ccccc2)Oc2cccc(C)c2)c1,-4.1%,?,1.3%,25.9µM*,1.3%
O=[N+]([O-])c1cccc2c([N+](=O)[O-])cccc12,3.9%,-4.2%,/,?,5.6%
SMILES,TDP1 block,DT40 TDP1 CPT,miR-21 reporter,DT40 TDP1 no CPT,uPA surface inh
c1cc2ccc3cccc4ccc(c1)c2c34,8.2%,-8.9%[92.5 µM],/,-21.5%[92.5 µM],/
CCCNC1=C(C)C(=O)C2=C(C1=O)C(COC(N)=O)[C@]1(OC)C3NC3CN21 (stereo partly specified),1.3%,?,6.6%,0.259µM*,-11.5%
C=C1C(=O)OC2C1CCC(C)C1(O)C=CC(=O)C21C (stereo unspecified),/,2.59µM*,/,2.31µM*,25.4%
COc1ccc(O)c(CN2CCCC(C(=O)c3ccccc3SC)C2)c1 (stereo unspecified),6.0%,?,4.6%,14.6µM*,/
C[C@@H]1CN([C@H](C)CO)C(=O)CCCn2cc(nn2)CO[C@H]1CN(C)C(=O)Oc1cccc2ccccc12,/,11.4%,/,-26.7%,/
C=CCn1cc(C=C2C(=O)NC(=O)NC2=O)c2ccccc21,/,-28.2%,-4.5%,-25.2%,-3.9%
O=C(O)/C=C/CO,7.3%,-3.2%,/,-4.2%,/
C=CCN1CC[C@]23c4c5ccc(O)c4OC2C(O)C=CC3[C@H]1C5 (stereo partly specified),2.1%,-0.6%,/,-15.9%,-0.3%
CCC(N)C(O)c1ccc(O)c(O)c1 (stereo unspecified),/,?,/,-22.1%,/
CC(C)=CC1C(C(=O)OCN2C(=O)C3=C(CCCC3)C2=O)C1(C)C (stereo unspecified),/,-28.3%,/,-23.5%,/
Cc1cc(C=C2C(=O)NC(=S)NC2=O)c(C)n1C1CCCC1,2.3%,14.6µM*,-16.9%,?,-2.8%
NC1(c2ccccc2Cl)CCCCC1=O (stereo unspecified),5.1%,/,/,/,/
COc1ccc(C)cc1NC(=O)c1cccn(Cc2ccccc2Cl)c1=O,-2.2%,-29.0%,-1.4%,-1.1%,/
Cc1nc(Nc2cnc(/C=C/c3cc(C(=O)Nc4cccc(C(F)(F)F)c4)ccc3C)cn2)cc(N2CCNCC2)n1,/,18.4µM*,?,20.6µM*,?
C[C@]12CCC(=O)C=C1CCC1C2CC[C@@]2(C)C1CC[C@@H]2O (stereo partly specified),2.0%,0.3%,/,-23.8%,-1.8%
